Screens from PubChem BioAssay.
SMARCA2 act – SMARCA2 function activation, primary screen. MG213 cells, MMTV-luciferase reporter, dexamethasone, overnight. activation, % at 9.1 µM. actives 1% (n = 370,000); in the data active means activation above about 7.8%;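 further: 0% = vehicle wells and 100% = reference activator wells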
Hsp70 activator – transcriptional activators of Hsp70. HeLa Hsp70 promoter luciferase reporter, luminescence; scaled: vehicle 0, proteasome-inhibitor control 100%. activation, % at 10 µM. actives 0.04% (n = 200,000). AID 1203;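 active means activation above the mean across all tested compounds plus 3 SD, cutoff set per campaign, cut at about 5.5% in these data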;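 further: 100% = MG132 at 30 µM as the positive control and 0% = DMSO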
FXN GAA850 act – activators of GAA850 frataxin (FXN) promoter; HEK293 lucGAA850 FXN promoter luciferase reporter, 24 h; percent of 10 µM SAHA response; activation, % at 6 µM; actives 0.56% (n = 360,000); AID 540364;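 active means activation above the average of all compounds screened plus 3 SD, cutoff fixed separately per campaign, cut at about 7.5% in these data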;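 further: 0% = DMSO wells and 100% = 10 µM SAHA wells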
GalR3 antagonist – human GalR3 antagonism; O60755; HEK293 GalR3-CNG cAMP membrane potential fluorescence; galR3 body fused to GalR1 C-terminus; inhibition, % at 3 µM; actives 0.44% (n = 360,000);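 active means inhibition above the screen-wide average plus 3 SD, cut at about 13% in these data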;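 further: forskolin and galanin both at EC90 stimulate the cells; cAMP rise reported by CNG channel membrane potential dye signal; 0% = forskolin plus galanin with DMSO and 100% = forskolin alone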
Target sequence (O60755 1-299 limits assumed): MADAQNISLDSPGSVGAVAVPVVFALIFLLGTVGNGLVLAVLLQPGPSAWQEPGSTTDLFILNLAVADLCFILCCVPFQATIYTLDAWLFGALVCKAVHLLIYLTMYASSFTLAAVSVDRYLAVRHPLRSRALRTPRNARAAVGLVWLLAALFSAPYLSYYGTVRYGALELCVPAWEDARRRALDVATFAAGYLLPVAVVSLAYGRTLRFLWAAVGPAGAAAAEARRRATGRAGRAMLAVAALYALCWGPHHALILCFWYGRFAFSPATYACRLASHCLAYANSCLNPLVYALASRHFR
HIF act – HIF pathway transcriptional activation. AID 1910. U2OS HRE-luciferase reporter, luminescence; normalized: DMSO 0%, desferrioxamine 100%. activation, % at 7.5 µM (by protocol). actives 0.32% (n = 300,000);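 active means mean activation of at least 10% of the iron chelator positive control signal, with at least half of replicates also reaching 10%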
GalR3 conf – GalR3 (human) antagonism, confirmation. shares compounds with GalR3 antagonist. HEK293 GalR3 CNG cAMP biosensor, membrane potential fluorescence; galR3 fused to GalR1 carboxy tail; challenged with forskolin and galanin at EC90. inhibition, % at 3 µM. actives 59% (n = 1,600). AID 652245;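 active means inhibition above the primary screen's cutoff, the mean inhibition of all screened compounds plus 3 SD, cut at about 13% in these data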;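 further: 0% = forskolin plus galanin and 100% = forskolin alone with DMSO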
CNG parental – acts as nonspecific agonist in parental HEK-CNG cells. activation, % at 3 µM. shares compounds with GalR3 antagonist. actives 10% (n = 1,600). HEK293-CNG parental cells, cAMP membrane potential fluorescence; normalised: DMSO wells 0%, forskolin wells 100%. AID 652268; in the data active means activation above about 1.3%
An asterisk follows results filed as active; . = no result shown. In the library only some 2.2% were active in any assay of this set; here they are far more common.

SMILES	SMARCA2 act	Hsp70 activator	FXN GAA850 act	GalR3 antagonist	HIF act	GalR3 conf	CNG parental
COc1ccccc1N1CCN(S(=O)(=O)c2ccc3c(c2)n(C)c(=O)c(=O)n3C)CC1	6.5	.	.	.	.	.	.
COc1ccc(N(CC(=O)N/N=C/c2ccc(OC)c(OC)c2)S(=O)(=O)c2ccccc2)cc1	2.0	.	3.7	14.1*	-2.1	33.8*	-0.1
Cc1cc(C(=O)NC2CCCc3c2cnn3-c2ccc(C)c(C)c2)n(C)n1 (stereo not given)	-4.7	.	-8.5	99.0*	0.7	105.1*	-0.1
CSc1ccc(CN2CCN(Cc3ccc([N+](=O)[O-])cc3)CC2)cc1	-7.1	0.1	-2.0	84.3*	-0.2	103.9*	-0.3
COc1ccc(NC(=O)C/C(C)=N/NC(=O)c2cnccn2)c(OC)c1	-1.4	.	2.2	-2.8	0.3	.	.
C#CCN1C(C(=O)OC)CN(CCCCCC)CCS1(=O)=O (stereo not given)	1.8	.	.	.	.	.	.
CCC(C)NS(=O)(=O)c1ccc(S(=O)(=O)N(CC(=O)Nc2ccccc2)Cc2ccco2)cc1 (stereo not given)	-3.3	0.0	-2.2	2.2	-0.2	.	.
O=C(Cn1nnc(-c2ccncc2)n1)Nc1ccc(Cl)cc1	-5.9	.	.	.	.	.	.
COc1ccc(NS(=O)(=O)c2ccc(N3CCOCC3)c(N)c2)cc1	-3.5	.	-2.0	83.9*	.	82.8*	-0.4
Cc1ccc(OC2CCN(C(=O)[C@@H](Cc3ccccc3)NC(=O)[C@H]3O[C@@H](n4ccc(=O)[nH]c4=O)[C@H](O)[C@@H]3O)CC2)cc1	0.4	.	.	-2.4	.	.	.
CC1(C)C(=O)Nc2ccccc2N1C(=O)COC(=O)c1cc(S(=O)(=O)N2CCOCC2)ccc1F	2.4	-0.2	1.8	38.5*	-0.9	16.5*	0.0
COc1cc(C#Cc2c(-c3ccccc3OC)oc3ccccc23)cc(OC)c1	0.4	.	2.6	13.4*	.	6.0	0.3
CC(CN1C(C)CCCC1C)OC(=O)c1ccccc1Cl (stereo not given)	-4.9	0.0	3.2	2.9	0.4	.	.
COc1cc(/C=N/S(=O)(=O)c2ccccc2)cc(OC)c1O	-2.4	.	3.6	14.5*	0.0	-1.1	0.3
Cc1cc(Cl)c2oc(C(=O)N3CCOCC3)c(C)c2c1	2.9	.	3.1	-6.2	.	.	.
COc1ccc(NS(=O)(=O)c2ccc(NC(=O)c3ccc(CN4CCOCC4)cc3)cc2)cc1	-5.9	-0.1	-3.1	88.7*	-0.3	118.2*	-1.0
COc1ccc(N=C(C)C2=C(O)c3ccccc3C2=O)cc1	3.4	-0.1	-1.2	-1.8	-0.1	.	.
CC(=O)NC(C)c1cc(Cl)c2cccnc2c1O (stereo not given)	-0.6	.	-3.5	0.0	.	.	.
CCOC(=O)N(C)[C@H]1C[C@H]2c3cc(-c4ccccc4C)ccc3CCN2C[C@H]1[C@H](C)O	-5.8	.	.	95.0*	.	1.7	0.1
O=C(CSc1ccc(-c2ccccn2)nn1)c1ccccc1	2.9	0.1	4.5	-6.2	2.5	.	.
O=C(O)CC12CC3CC(C1)CC(n1ncc(NCc4ccco4)c(Cl)c1=O)(C3)C2	3.9	.	-0.6	15.5*	-0.5	10.9	0.3
O=C(Nc1ccc(S(=O)(=O)N2CCCC2)cc1)c1ccc(CN2CCOCC2)cc1	-5.2	-0.2	-4.5	106.9*	0.1	64.1*	0.2
O=C(C(=O)N1CCN(S(=O)(=O)c2ccc(Cl)cc2)CC1)c1cccc(C(F)(F)F)c1	-5.2	.	.	-2.5	.	.	.
O=C(Nc1cccnc1)c1cccc(S(=O)(=O)N2CCc3ccccc32)c1	-5.0	-0.6	0.5	-4.1	-0.4	.	.
CCCCN(C)C(=O)CSc1nnc(-c2cc(OC)c(OC)c(OC)c2)o1	5.8	.	.	.	.	.	.
Cc1ccsc1C1C(C#N)=C(N)Oc2n[nH]c(C)c21 (stereo not given)	-1.3	-0.1	-0.2	29.6*	-0.3	-0.6	0.0
Cc1ccc2c(c1)NC(=O)CC(c1ccccc1)=N2	1.9	0.2	0.7	-1.2	2.6	.	.
